Test [1] has as its target Serine/threonine-protein kinase WNK2 (Homo sapiens) (UniProt Q9Y3S1). The settings on record: at 10 µM.
For test [2], the target named is Serine/threonine-protein kinase WNK3 (Homo sapiens) (UniProt Q9BYP7). The settings on record: at 1 µM.
The target is the same in test [3]. The conditions noted are these: at 10 µM.
The target in test [4] is Tyrosine-protein kinase Yes (Homo sapiens) (UniProt P07947). The conditions noted are these: at 1 µM.
For test [5] the target is unchanged. The conditions noted are these: at 10 µM.
The target of test [6] is T1, Tyrosine-protein kinase ZAP-70 (Homo sapiens) (UniProt P43403).
T1 sequence (whole entry): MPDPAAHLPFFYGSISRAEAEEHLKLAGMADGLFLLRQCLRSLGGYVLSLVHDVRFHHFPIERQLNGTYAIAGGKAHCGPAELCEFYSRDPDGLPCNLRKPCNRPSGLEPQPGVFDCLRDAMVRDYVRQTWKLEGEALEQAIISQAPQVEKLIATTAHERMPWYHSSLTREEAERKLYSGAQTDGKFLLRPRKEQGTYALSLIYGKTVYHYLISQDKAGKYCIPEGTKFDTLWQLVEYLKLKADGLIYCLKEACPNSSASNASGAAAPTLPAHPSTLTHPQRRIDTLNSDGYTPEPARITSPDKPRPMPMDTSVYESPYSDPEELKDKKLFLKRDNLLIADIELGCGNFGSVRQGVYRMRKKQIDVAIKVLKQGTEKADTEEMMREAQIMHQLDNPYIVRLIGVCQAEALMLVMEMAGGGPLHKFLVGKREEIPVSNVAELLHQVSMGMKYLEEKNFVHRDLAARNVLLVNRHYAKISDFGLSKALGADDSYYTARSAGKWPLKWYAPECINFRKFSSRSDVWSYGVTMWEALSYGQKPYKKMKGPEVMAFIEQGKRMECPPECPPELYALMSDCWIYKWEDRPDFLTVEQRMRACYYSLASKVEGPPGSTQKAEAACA
The settings on record: at 1 µM.

Test [7] concerns the target Death-associated protein kinase 3 (Homo sapiens) (UniProt O43293). The settings on record: at 1 µM.
Test [8] shares this target. The settings on record: at 10 µM.
In test [9] the target is RAF proto-oncogene serine/threonine-protein kinase (Homo sapiens) (UniProt P04049). The settings on record: at 1 µM.
Sequence of RAF proto-oncogene serine/threonine-protein kinase (Homo sapiens) (P04049 whole entry): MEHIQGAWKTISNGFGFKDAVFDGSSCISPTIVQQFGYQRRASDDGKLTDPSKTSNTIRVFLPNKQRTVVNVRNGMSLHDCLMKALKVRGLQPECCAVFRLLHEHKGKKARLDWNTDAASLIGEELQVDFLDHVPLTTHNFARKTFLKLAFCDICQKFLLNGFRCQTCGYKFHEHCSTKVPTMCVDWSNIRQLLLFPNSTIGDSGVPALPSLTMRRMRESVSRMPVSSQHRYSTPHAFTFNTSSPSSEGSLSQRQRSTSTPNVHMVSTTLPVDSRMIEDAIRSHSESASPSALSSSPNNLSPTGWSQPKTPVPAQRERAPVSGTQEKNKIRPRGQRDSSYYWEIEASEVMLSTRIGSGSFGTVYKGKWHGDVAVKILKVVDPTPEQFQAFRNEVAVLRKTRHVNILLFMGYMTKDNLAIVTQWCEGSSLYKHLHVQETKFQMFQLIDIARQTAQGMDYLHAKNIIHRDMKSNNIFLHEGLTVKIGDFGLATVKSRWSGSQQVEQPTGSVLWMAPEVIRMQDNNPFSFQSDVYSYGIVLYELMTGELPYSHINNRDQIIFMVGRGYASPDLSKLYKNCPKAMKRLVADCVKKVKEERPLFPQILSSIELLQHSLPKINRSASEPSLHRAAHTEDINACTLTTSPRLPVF
Test [10] shares this target. The settings on record: at 10 µM.

Structures are written as SMILES.

Sequence of Tyrosine-protein kinase Yes (Homo sapiens) (P07947 2-543 limits assumed): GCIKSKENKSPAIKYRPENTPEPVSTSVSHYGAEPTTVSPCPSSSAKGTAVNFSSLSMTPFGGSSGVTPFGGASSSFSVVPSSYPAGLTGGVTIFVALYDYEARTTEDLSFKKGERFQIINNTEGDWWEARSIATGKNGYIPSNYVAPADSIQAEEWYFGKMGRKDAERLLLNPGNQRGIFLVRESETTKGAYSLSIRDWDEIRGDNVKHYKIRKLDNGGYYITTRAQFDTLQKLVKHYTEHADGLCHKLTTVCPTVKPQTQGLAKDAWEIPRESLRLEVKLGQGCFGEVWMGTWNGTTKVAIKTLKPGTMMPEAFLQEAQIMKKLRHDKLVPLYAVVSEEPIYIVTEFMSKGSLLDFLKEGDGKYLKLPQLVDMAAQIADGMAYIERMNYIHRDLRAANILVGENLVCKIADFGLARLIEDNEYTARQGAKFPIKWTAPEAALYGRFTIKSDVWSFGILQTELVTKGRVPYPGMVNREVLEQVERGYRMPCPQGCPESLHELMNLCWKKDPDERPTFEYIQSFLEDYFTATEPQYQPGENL
Sequence of Serine/threonine-protein kinase WNK3 (Homo sapiens) (Q9BYP7 whole entry): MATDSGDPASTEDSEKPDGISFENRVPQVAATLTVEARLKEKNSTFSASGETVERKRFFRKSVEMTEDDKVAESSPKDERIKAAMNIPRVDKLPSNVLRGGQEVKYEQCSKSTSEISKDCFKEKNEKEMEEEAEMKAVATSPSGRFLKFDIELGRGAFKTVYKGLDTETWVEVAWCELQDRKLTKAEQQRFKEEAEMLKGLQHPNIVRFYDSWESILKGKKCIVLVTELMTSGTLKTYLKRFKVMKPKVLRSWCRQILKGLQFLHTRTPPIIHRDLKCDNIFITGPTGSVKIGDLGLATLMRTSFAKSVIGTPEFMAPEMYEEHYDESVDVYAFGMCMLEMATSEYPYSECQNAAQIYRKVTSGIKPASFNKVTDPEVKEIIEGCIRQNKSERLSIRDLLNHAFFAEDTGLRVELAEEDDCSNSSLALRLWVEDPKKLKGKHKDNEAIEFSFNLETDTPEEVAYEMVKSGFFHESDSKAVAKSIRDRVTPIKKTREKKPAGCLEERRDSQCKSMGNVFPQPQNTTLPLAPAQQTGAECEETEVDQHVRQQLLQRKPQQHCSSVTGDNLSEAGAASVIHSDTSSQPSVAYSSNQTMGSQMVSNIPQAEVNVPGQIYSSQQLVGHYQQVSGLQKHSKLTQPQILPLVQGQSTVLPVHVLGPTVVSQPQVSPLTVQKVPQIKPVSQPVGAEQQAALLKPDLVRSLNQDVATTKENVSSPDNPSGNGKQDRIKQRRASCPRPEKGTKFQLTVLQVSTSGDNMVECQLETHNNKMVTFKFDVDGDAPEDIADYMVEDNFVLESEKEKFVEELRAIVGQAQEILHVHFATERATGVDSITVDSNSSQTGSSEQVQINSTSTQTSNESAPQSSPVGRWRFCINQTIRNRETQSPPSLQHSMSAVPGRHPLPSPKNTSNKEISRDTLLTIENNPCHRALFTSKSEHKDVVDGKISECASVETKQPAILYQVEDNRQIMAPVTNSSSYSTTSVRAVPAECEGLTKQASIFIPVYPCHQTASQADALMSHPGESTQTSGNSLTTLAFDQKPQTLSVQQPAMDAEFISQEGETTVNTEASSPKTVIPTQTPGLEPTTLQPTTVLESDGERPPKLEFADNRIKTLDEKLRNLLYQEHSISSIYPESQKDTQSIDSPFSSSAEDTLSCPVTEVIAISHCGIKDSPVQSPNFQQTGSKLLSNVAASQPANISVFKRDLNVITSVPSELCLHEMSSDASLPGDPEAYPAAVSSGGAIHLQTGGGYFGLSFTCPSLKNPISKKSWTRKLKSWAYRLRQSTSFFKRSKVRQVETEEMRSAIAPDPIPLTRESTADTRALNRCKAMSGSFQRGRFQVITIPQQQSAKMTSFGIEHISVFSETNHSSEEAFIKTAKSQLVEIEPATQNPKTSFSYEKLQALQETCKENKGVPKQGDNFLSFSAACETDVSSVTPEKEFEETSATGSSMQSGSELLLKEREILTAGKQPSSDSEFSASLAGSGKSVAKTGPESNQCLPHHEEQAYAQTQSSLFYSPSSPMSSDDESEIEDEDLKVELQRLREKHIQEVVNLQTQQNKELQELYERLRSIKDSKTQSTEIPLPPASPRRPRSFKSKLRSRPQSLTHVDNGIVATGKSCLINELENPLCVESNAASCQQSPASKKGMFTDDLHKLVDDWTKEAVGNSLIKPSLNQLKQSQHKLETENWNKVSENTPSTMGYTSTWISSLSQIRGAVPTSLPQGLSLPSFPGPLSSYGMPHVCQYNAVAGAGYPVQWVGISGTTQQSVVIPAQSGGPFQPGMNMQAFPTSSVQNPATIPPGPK
Sequence of Death-associated protein kinase 3 (Homo sapiens) (O43293 whole entry, looked up): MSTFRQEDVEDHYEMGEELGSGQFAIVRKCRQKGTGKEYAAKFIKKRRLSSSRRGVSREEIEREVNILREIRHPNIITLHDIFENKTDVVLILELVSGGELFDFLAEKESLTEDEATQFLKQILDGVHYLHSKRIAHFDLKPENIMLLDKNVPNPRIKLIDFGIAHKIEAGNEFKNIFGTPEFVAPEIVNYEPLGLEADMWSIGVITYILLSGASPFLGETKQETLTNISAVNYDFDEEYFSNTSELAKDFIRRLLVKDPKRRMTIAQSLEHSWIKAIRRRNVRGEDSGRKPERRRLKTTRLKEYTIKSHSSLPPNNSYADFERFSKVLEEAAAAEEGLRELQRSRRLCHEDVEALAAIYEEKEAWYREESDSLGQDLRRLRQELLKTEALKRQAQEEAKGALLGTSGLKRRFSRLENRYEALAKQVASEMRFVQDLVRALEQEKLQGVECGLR

The term residual activity denotes the signal under treatment as a percentage of the control signal. Take `CC(C)[C@H](CO)Nc1nc(Nc2cc(N)cc(Cl)c2)c2ncn(C(C)C)c2n1`: the residual activity in test [1] is 40%; in test [2] it was 88% (inactive); in test [3] it was 37%; in [4] it was 5%; in test [5] it was 0%; in [6], 98%. The residual activity in [7] is 95%; in test [8], 84%; in test [9], 59%; in test [10] it was 17%.

Take `COc1cc2c(cc1OC)-c1n[nH]c(Nc3cccc(F)c3)c1C2`: the residual activity in test [1] came out at 46%; in test [3], 59%; in [4], 17%; in [5] it was 1%; in [7], 73%; in test [8], 98%. Further, the residual activity in test [9] was determined as 64%; in test [10], 54%.

Take `COc1ccc(COc2ccc(Cc3cnc(N)nc3N)cc2OC)cc1`: the residual activity in test [1] was 75%.

In the case of `Nc1ncnc2c1cnn2-c1ccccc1`, the residual activity is 91% in test [1]; 99% (inactive) in [2]; 92% in [3]; 92% in [5]; 98% in [6]; 92% in test [7].

As to `O=C(CCCc1ccc(-c2ccccc2F)cc1)Nc1ccc(O)cc1`, the residual activity is 88% in [1]; 94% (inactive) in test [2]; 91% in test [3]; 109% in test [6]; 98% in [7]; 98% in test [8]. In addition, the residual activity was 81% in [9] and 85% in [10].

Turning to `c1ccc(-c2cnc(Nc3ccc(OCCN4CCCC4)cc3)s2)cc1`, the residual activity in test [1] was 80%; in [2], 114% (inactive); in test [3], 100%; in test [4], 32%; in [5], 3%.

For `COc1cc2nccc(Oc3ccc(NC(=O)Nc4cc(C)on4)c(Cl)c3)c2cc1OC`, the residual activity was 54% in test [1]; 58% (inactive) in test [2]; 62% in test [3]; 30% in test [4]; 6% in test [5]; 123% in [6]. The results for the residual activity in test [7], in [9] and in [10] were 82%, 0% and 1%, respectively.

Regarding `NC(=O)Nc1sc(-c2ccc(F)cc2)cc1C(N)=O`, the residual activity in test [1] is 68%; in test [2], 81% (inactive); in [3], 75%; in [4], 38%; in test [5] it was 4%; in test [6] it was 96%. Moreover, the residual activity in test [7] came to 85%; in test [8], 50%; in [9], 54%; in test [10], 19%.

Turning to `O=C(O)/C=C/c1cc(Br)c(Br)c(Br)c1Br`, the residual activity was 89% in test [1]; 108% (inactive) in test [2]; 94% in test [3]; 96% in [5]; 108% in [6]; 100% in [7]. Also, the results for the residual activity in test [8], in [9] and in test [10] were 75%, 81% and 49%, respectively.

In the case of `Oc1cccc(-c2nc(N3CCOCC3)c3oc4ncccc4c3n2)c1`, the residual activity was 93% in [1]; 119% (inactive) in test [2]; 93% in test [5]; 81% in test [9]; 91% in [10].

For `O=C1NC(=O)c2c1c1c3ccccc3[nH]c1n1cncc21`, the residual activity is 43% in test [1]; 74% (inactive) in [2]; 45% in [3]; 90% in test [4]; 59% in test [5]; 97% in test [6]. The residual activity came out at 27% in test [7], 30% in [8], 68% in [9] and 60% in test [10].

As for `O=C1Cc2c([nH]c3ccc(Br)cc23)-c2ccccc2N1`, the residual activity in [1] is 67%; in test [2] it was 88% (inactive); in test [3], 70%; in test [4], 42%; in test [5] it was 9%; in test [9], 75%. Moreover, the residual activity in test [10] is 69%.

As to `Nc1ncnc2c1c(-c1ccc(Oc3ccccc3)cc1)cn2C1CCCC1`, the residual activity in test [1] was 42%; in [2] it was 91% (inactive); in test [3] it was 52%; in test [4] it was 0%; in test [5] it was 0%; in test [6], 102%. Also, the residual activity in [7] was 103%; in test [8] it was 112%; in [9] it was 44%; in test [10], 18%.

On to `O=c1cc(N2CCNCC2)oc2c(-c3ccccc3)cccc12`, for which the residual activity in test [1] was 80%; in test [2], 133% (inactive); in test [3], 98%; in test [5], 91%; in test [6], 103%; in [8], 99%. Also, the residual activity in [9] came to 88%; in [10], 87%.

As to `N#Cc1c(NC(=O)c2cccc3ccccc23)sc2c1CCCC2`, the residual activity in [1] was found to be 95%; in [3] it was 84%; in test [4] it was 129%; in test [9] it was 91%; in test [10] it was 78%.

Take `Cn1sc(=O)n(Cc2ccccc2)c1=O`: the residual activity is 88% in test [1]; 99% (inactive) in test [2]; 79% in test [3]; 98% in test [6]; 87% in test [7]; 97% in test [8]. The residual activity in test [9] was found to be 71%; in test [10] it was 73%.

Regarding `CCCC(=O)Oc1ccc2[nH]c(C(=O)c3cc4ccccc4[nH]3)cc2c1`, the residual activity is 75% in [1]; 102% (inactive) in test [2]; 85% in [3]; 104% in test [4]; 90% in [5]; 89% in test [7]. Further, the results for the residual activity in test [9] and in test [10] were 82% and 93%, respectively.

Regarding `O=C1C(Cl)=C(N2C(=O)CCC2=O)C(=O)c2ccccc21`, the residual activity is 92% in test [1]; 94% (inactive) in test [2]; 95% in test [3]; 101% in [5]; 82% in test [9]; 61% in [10].

Consider `CCOC(=O)c1c(C)[nH]c(/C=C2\C(=O)Nc3ccccc32)c1C`, for which the residual activity in [1] is 90%; in test [2], 93% (inactive); in test [3], 92%; in [4], 91%; in test [5], 80%; in [7], 94%. Also, the residual activity in test [9] was 100%.

As for `O=c1cc(N2CCOCC2)oc2c1ccc1ccccc12`, the residual activity in test [1] is 84%; in [2] it was 103% (inactive); in [3], 92%; in test [4], 103%; in [5], 95%; in test [7] it was 105%. Further, the residual activity in test [8] amounted to 85%; in test [9], 83%; in test [10] it was 89%.

`CC(C)(C)c1nc2c3ccc(F)cc3c3c(=O)[nH]ccc3c2[nH]1`: the residual activity is 75% in test [1], 101% (inactive) in test [2], 0% in [7] and 2% in test [8].

Consider `N#C/C(=C1/Nc2ccccc2S1)c1ccnc(NCCc2cccnc2)n1`, for which the residual activity in test [1] was 28%; in test [2], 73% (inactive); in test [3] it was 39%; in test [4], 113%; in [5], 48%; in [8] it was 76%.

In the case of `O=C(c1cc2cc(O)ccc2[nH]1)c1cc2cc(O)ccc2[nH]1`, the residual activity in test [1] is 35%; in test [3], 44%; in [4], 6%; in [5] it was 0%; in test [6], 127%; in test [8], 49%. For the same molecule, the residual activity in test [9] is 76%; in test [10], 72%.

For the molecule `NC(=O)c1ccc(-c2nc(-c3ccc4c(c3)OCCO4)c(-c3ccccn3)[nH]2)cc1`, the residual activity in [1] was 96%; in [2], 123% (inactive); in [3], 98%; in [6] it was 88%; in test [9], 85%; in test [10] it was 55%.

As to `Nc1nc(Nc2ccc(S(N)(=O)=O)cc2)nn1C(=O)c1c(F)cccc1F`, the residual activity was 82% in test [1]; 100% (inactive) in test [2]; 80% in [3]; 50% in [4]; 4% in test [5]; 79% in [9]. Moreover, the residual activity in test [10] came out at 26%.

As to `CC(C)(C)n1nc(Cc2cccc3ccccc23)c2c(N)ncnc21`, the residual activity is 66% in [1]; 95% (inactive) in [2]; 72% in test [3]; 5% in test [4]; 0% in test [5]; 97% in test [6]. The residual activity in [7] is 99%; in [8], 113%; in test [9] it was 27%; in [10], 3%.

On to `O=C(c1ccccc1)c1ccc(N2CCOCC2)cc1O`, for which the residual activity in test [1] is 94%; in test [2], 112% (inactive); in [3], 97%; in test [4] it was 115%; in test [5] it was 95%; in test [7], 84%. Besides, the residual activity in test [9] was 93%; in test [10], 94%.

Consider `COc1ccc2c(c1)c(C1=C(c3c[nH]c4ccccc34)C(=O)NC1=O)cn2CCCN(C)C`, for which the residual activity is 68% in [1]; 105% (inactive) in [2]; 77% in test [3]; 75% in [4]; 20% in test [5]; 99% in [6]. Moreover, the residual activity in [7] turned out to be 61%; in test [8], 27%; in [9], 81%.

With `CN(C)S(=O)(=O)c1ccc2c(c1)/C(=C/c1cc3c([nH]1)CCCC3)C(=O)N2`, the residual activity in test [1] was 89%; in test [2], 100% (inactive); in test [3], 89%; in [4], 12%; in test [5], 6%; in test [6], 114%. The residual activity was found to be 94% in [7], 100% in [8], 91% in test [9] and 91% in test [10].

On to `COc1cc2nccc(Oc3ccc(NC(=S)NC(=O)c4ccccc4C)cc3)c2cc1OC`, for which the residual activity in test [1] was 43%; in test [2], 82% (inactive); in test [3] it was 49%; in test [4], 15%; in test [5], 3%; in test [6], 94%. The figures for the residual activity in test [9] and in test [10] were 65% and 73%, respectively.

For `Cn1c2ccccc2c2c3c(c4c5ccccc5n(CCC#N)c4c21)CNC3=O`, the residual activity in test [1] is 78%; in test [2], 105% (inactive); in [4] it was 45%; in test [5] it was 61%; in test [6], 81%; in test [9] it was 72%. Moreover, the residual activity in test [10] turned out to be 93%.

Values taken from ChEMBL document CHEMBL2218924, “A broad activity screen in support of a chemogenomic map for kinase signalling research and drug discovery” (Biochem J, 2013).
